Experimental data reported in PubChem BioAssay (NCATS).
Results filed as inconclusive are left out. Active and inactive are the calls of the source. Calls follow the shape of the dose curve; as a rule, active = well fitted curve in the direction sought with a large enough effect; inconclusive = small, poorly fitted or top-dose-only effect, or another doubt; inactive = no such curve, though single readings can be large; an effect the other way counts as inactive or inconclusive. Where a SMILES comes first, the peptide text is derived from it. [ ]: non-standard residue; d: D form. ξ: configuration not given here. ξLac(3-iPr) = CC(C)CC(O)C(=O)O; NMeV = CN[CH](C(=O)O)C(C)C; NMeA = CN[CH](C)C(=O)O; βAla = NCCC(=O)O

Key:
[1] = test system: Zika virus NS2B-NS3 protease (linked construct); test: Primary screen NINDS Rhodamine qHTS for Zika virus inhibitors (AID 1347160); also: nearly all actives have a fitted effect of over 55% in size
Outline: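 Percent inhibition, normalized to uninhibited and enzyme-free controls, is fitted to a 4-parameter Hill equation. Fluorescence change comes from a 15-min cleavage of 1.5 microM bis-peptide Rhodamine110 substrate by 25 nM linked NS2B-NS3 at room temperature.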

[2] = target: Calcium and integrin-binding protein 1 (Homo sapiens) (UniProt Q99828); test: Primary qHTS for Identification of Calcium Integrin Binding Protein 1 (CIB1) Competitor (AID 1508620);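 also: GST tagged CIB1 binding a fluorescein labelled alphaIIb integrin peptide tracer; top concentration of the series differs between compounds; % is scaled to controls: 0 for no effect and ±100 for the full control effect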
Outline: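 Fluorescence polarization competition: CIB1-GST (1 uM final) preincubated with compound 15 min at room temperature, then FITC-labeled alphaIIb peptide (100 nM final) added for another 15 min. Polarization read at Ex 480/Em 540.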

[3] = target: Glutathione peroxidase 1 (Homo sapiens) (UniProt P07203); test: Primary qHTS Assay for Inhibitors of Recombinant Selenoprotein Glutathione Peroxidase 1 (GPX1) (AID 1845191); also: nearly all actives have a fitted effect of over 65% in size
Outline: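 Recombinant GPX1 (10 nM final) was preincubated with compound for 30 min at room temperature, then reacted with 1 mM GSH, 0.5 mM CHP, 0.5 mM NADPH and 100 nM glutathione reductase; NADPH fluorescence (340/450 nm) was read at 0 and 15 min.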

[4] = target: Phospholipid hydroperoxide glutathione peroxidase GPX4 (Homo sapiens) (UniProt P36969); test: Primary qHTS Assay for Inhibitors of Recombinant Selenoprotein Glutathione Peroxidase 4 (GPX4) (AID 1845192); also: % is scaled to controls: 0 for no effect and ±100 for the full control effect; nearly all actives have a fitted effect of over 65% in size
Outline: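 GR-coupled readout: 100 nM GR, 1 mM GSH, 0.5 mM NADPH; NADPH fluorescence (ex 340/em 450 nm) read at t=0 and after 15 min RT. GPX4 200 nM, preincubated 30 min with compound; substrate 0.5 mM CHP.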

[5] = target: Luciferin 4-monooxygenase (Photinus pyralis) (UniProt P08659); test: Primary firefly luciferase (FLuc) qHTS assay for identification of artifact compounds. (AID 1845220); settings: outcome: dose series up to 54.1 µM unless noted; also: nearly all actives have a fitted effect of over 60% in size
Outline: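 qHTS, 15 min compound preincubation with substrate (10 uM luciferin, 10 uM ATP) at RT, then 10 nM FLuc; 5 min; luminescence; % inhibition vs no-enzyme/DMSO controls, 4-parameter Hill fit.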

[6] = Primary fluorescence-based thiol-reactive (MSTI) qHTS assay for identification of artifact compounds. (AID 1845221);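 also: thiol-reactive compounds lower the probe fluorescence signal; nearly all actives have a fitted effect of over 65% in size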
Outline: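 Compounds were incubated 1 h at room temperature in the dark with the MSTI probe (4 uM) in PBS pH 7.4, 2% DMSO. Signals were normalized between Acetyl-MSTI and MSTI.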

[7] = test system: Nanoluciferase (engineered Oplophorus gracilirostris luciferase); test: Primary Nanoluciferase (NLuc) qHTS assay for identification of artifact compounds. (AID 1845222); also: potency is read from the fitted curve at half-maximal effect
Outline: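 Luminescence read-out of secreted NLuc in S16 cell conditioned medium (1:55); compounds tested with 15 min RT preincubation, then Nano-Glo substrate 1:100, 5 min. % inhibition vs no-enzyme and DMSO controls, 4-parameter Hill fit.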

NIH3T3 = test: Cytotoxic Profiling of Annotated Libraries Using Quantitative High-Throughput Screening (AID 1296008); settings: Five cell lines viability, CellTiter-Glo ATP luminescence, 48-72 h; max response: stronger effect = lower value; also: nearly all actives have a fitted effect of over 60% in size; also: potency is read from the fitted curve at half-maximal effect; as to max response: % is scaled to controls: 0 for no effect and ±100 for the full control effect
Outline: (§1)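 Compounds were pin-transferred onto cells and incubated 48 or 72 hr at 37 degree Celsius, 95% humidity. CellTiter-Glo was added, plates sat 10 min at room temperature, then ATP-coupled luminescence was imaged as the viability read-out.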

C33A = test: Primary qHTS to identify gynecologic anti-cancer compounds using libraries of approved drugs and bioactive compounds (AID 1345084); settings: Gynecologic cancer cell panel viability, ATPlite luminescence, 48 h; series mostly up to 57.5 µM; also: nearly all actives have a fitted effect of over 55% in size; also: potency is read from the fitted curve at half-maximal effect
Outline: (§2)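 Luminescence from the ATPlite ATP-monitoring reagent indicates viable cell number; lower signal means cytotoxicity. Cells received compound 16 h after seeding and were exposed for 48 h across five concentrations.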

CAOV3 = test: as above; settings: Gynecologic cancer cell panel viability, ATPlite luminescence, 48 h; series mostly up to 57.5 µM
Outline: as §2

CASKI = test: as above; settings: Gynecologic cancer cell panel viability, ATPlite luminescence, 48 h; series mostly up to 57.5 µM
Outline: as §2

Es-2 = test: as above; settings: Gynecologic cancer cell panel viability, ATPlite luminescence, 48 h; series mostly up to 57.5 µM
Outline: as §2

Hek293T = test: as above; settings: Gynecologic cancer cell panel viability, ATPlite luminescence, 48 h, control line for the selectivity index; series mostly up to 57.5 µM
Outline: as §2

JEG-3 = test: as above; settings: Gynecologic cancer cell panel viability, ATPlite luminescence, 48 h; series mostly up to 57.5 µM
Outline: as §2

OV90 = test: as above; settings: Gynecologic cancer cell panel viability, ATPlite luminescence, 48 h; series mostly up to 57.5 µM
Outline: as §2

PA-1 = test: as above; settings: Gynecologic cancer cell panel viability, ATPlite luminescence, 48 h; series mostly up to 57.5 µM
Outline: as §2

Tov-21-G = test: as above; settings: Gynecologic cancer cell panel viability, ATPlite luminescence, 48 h; series mostly up to 57.5 µM
Outline: as §2

Tov112D = test: as above; settings: Gynecologic cancer cell panel viability, ATPlite luminescence, 48 h; series mostly up to 57.5 µM
Outline: as §2

[8] = Primary redox qHTS assay for identification of artifact compounds. (AID 1845223);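 also: 0% = DMSO and 100% = reference compound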
Outline: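 Amplex Red (25 uM) and HRP (250 mU/mL) in HBSS, with compounds for 15 min, then 250 uM DTT for 30 min, room temperature, dark. Fluorescence 525/598 nm read; normalized to DMSO and 10 uM DA3003; Hill fit.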

HaCat = test: Cytotoxic Profiling of Annotated Libraries Using Quantitative High-Throughput Screening (AID 1296008); settings: Five cell lines viability, CellTiter-Glo ATP luminescence, 48-72 h; max response: stronger effect = lower value; also: nearly all actives have a fitted effect of over 60% in size; also: potency is read from the fitted curve at half-maximal effect; as to max response: % is scaled to controls: 0 for no effect and ±100 for the full control effect
Outline: as §1

Chain of Glutathione peroxidase 1 (Homo sapiens) (P07203 whole entry, looked up): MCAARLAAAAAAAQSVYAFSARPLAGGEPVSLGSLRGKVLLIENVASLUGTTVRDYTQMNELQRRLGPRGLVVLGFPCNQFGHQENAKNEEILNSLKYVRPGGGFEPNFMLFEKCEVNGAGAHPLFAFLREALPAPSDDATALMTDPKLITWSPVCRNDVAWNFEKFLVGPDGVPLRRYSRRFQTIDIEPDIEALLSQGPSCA
Chain of Calcium and integrin-binding protein 1 (Homo sapiens) (Q99828 whole entry, looked up): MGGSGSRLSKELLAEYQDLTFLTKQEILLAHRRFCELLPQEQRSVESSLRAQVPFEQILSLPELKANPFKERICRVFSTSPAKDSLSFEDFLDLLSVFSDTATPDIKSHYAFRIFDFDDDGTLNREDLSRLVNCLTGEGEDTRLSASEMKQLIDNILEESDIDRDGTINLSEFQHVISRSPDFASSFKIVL
Chain of Phospholipid hydroperoxide glutathione peroxidase GPX4 (Homo sapiens) (P36969 whole entry, looked up): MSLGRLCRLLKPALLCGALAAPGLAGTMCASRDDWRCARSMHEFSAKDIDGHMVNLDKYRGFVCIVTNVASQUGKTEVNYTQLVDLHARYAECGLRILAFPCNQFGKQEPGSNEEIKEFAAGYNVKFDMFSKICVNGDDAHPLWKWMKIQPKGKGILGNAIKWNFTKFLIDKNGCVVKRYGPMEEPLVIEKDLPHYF

O=C(NCCN1CCC2(CC1)C(=O)NCN2c1cccc(F)c1)c1ccc(F)c(F)c1
inactive: Potency [1] | Potency [2] | Potency [3] | Potency [4] | outcome [5] | Potency [6] | Potency [7] | max response (NIH3T3) -17.5% | Potency (C33A) | Potency (CAOV3) | Potency (CASKI) | Potency (Es-2) | Potency (Hek293T) | Potency (JEG-3) | Potency (OV90) | Potency (PA-1) | Potency (Tov-21-G) | Potency (Tov112D)

O=C1CN=C(c2cccc(Br)c2)c2oc3ccccc3c2N1
inactive: Potency [1] | Potency [2] | Potency [3] | Potency [4] | outcome [5] | Potency [6] | Potency [7] | Potency [8] | Potency (C33A) | Potency (CAOV3) | Potency (CASKI) | Potency (Es-2) | Potency (OV90) | Potency (Tov-21-G)

OC(CNc1ccccc1)Cn1c2ccc(Br)cc2c2cc(Br)ccc21 (centres undefined)
inactive: Potency [2] | Potency [3] | Potency [4] | outcome [5] | Potency [8] | max response (HaCat) -16% | Potency (C33A) | Potency (CAOV3) | Potency (Es-2) | Potency (Hek293T) | Potency (JEG-3) | Potency (OV90) | Potency (PA-1) | Potency (Tov-21-G) | Potency (Tov112D)

CCC(C)C1NC(=O)C2CCCN2C(=O)C(CC(C)C)OC(=O)CCNC(=O)C(C)N(C)C(=O)C(C(C)C)N(C)C1=O (centres undefined) (cyclo([ξLac(3-iPr)]PI[NMeV][NMeA][βAla]); configuration not given here)
inactive: Potency [1] | Potency [2] | Potency [3] | Potency [4] | outcome [5] | Potency [6] | Potency [7] | max response (HaCat) -9.99% | Potency (C33A) | Potency (CASKI)
active: Potency (OV90) 3.98 µM

CC(=O)O[C@H]1C(=O)[C@]2(C)C(O)C[C@H]3OC[C@@]3(OC(C)=O)[C@H]2[C@H](OC(=O)c2ccccc2)[C@]2(O)C[C@H](O)C(C)=C1C2(C)C (some centres undefined)
inactive: Potency [1] | Potency [2] | Potency [3] | Potency [4] | outcome [5] | Potency [7] | Potency [8] | max response (HaCat) -29.4% | max response (NIH3T3) -3.65% | Potency (C33A) | Potency (CAOV3) | Potency (Es-2) | Potency (Hek293T) | Potency (JEG-3) | Potency (OV90) | Potency (PA-1) | Potency (Tov-21-G) | Potency (Tov112D)

Cc1ccc(-n2nccn2)c(C(=O)N2CCN(c3nc4cc(Cl)ccc4o3)CCC2C)c1 (centres undefined)
inactive: Potency [1] | Potency [2] | Potency [4] | outcome [5] | Potency [6] | Potency [7] | outcome (HaCat) | outcome (NIH3T3) | Potency (C33A) | Potency (CAOV3) | Potency (CASKI) | Potency (Es-2) | Potency (Hek293T) | Potency (JEG-3) | Potency (OV90) | Potency (Tov-21-G) | Potency (Tov112D)

CC(C)C(=O)O[C@H]1[C@@H]2[C@H](C)C(=O)O[C@@H]2C[C@@H](C)[C@@H]2C=CC(=O)[C@]21C
inactive: Potency [1] | Potency [2] | Potency [3] | Potency [4] | outcome [5] | Potency [6] | Potency [7] | Potency (CAOV3)
active: Potency (Hek293T) 7.94 µM | Potency (JEG-3) 10 µM | Potency (Tov-21-G) 10 µM

C/C1=C/[C@@H](C)C/C=C/[C@H]2[C@@H]3O[C@]3(C)[C@@H](C)[C@H]3[C@H](Cc4c[nH]c5ccccc45)NC(=O)[C@]32C(=O)/C=C\C(=O)[C@@H]1O
inactive: Potency [1] | Potency [2] | Potency [3] | Potency [4] | outcome [5] | Potency [7] | Potency [8] | Potency (C33A) | Potency (CAOV3) | Potency (CASKI) | Potency (Es-2) | Potency (Hek293T) | Potency (JEG-3) | Potency (OV90) | Potency (PA-1) | Potency (Tov-21-G) | Potency (Tov112D)
active: Potency (NIH3T3) 1.59 µM

CC(C)(O)/C=C/C(=O)[C@](C)(O)[C@H]1[C@H](O)C[C@@]2(C)[C@@H]3CC=C4[C@@H](C[C@H](O)C(=O)C4(C)C)[C@]3(C)C(=O)C[C@]12C
inactive: Potency [1] | Potency [2] | Potency [3] | outcome [5] | Potency [6] | Potency [7] | Potency (C33A)
active: Potency (NIH3T3) 3.17 µM | Potency (CAOV3) 0.398 µM | Potency (CASKI) 1.41 µM | Potency (OV90) 1.26 µM | Potency (PA-1) 2.51 µM | Potency (Tov-21-G) 1.26 µM

N#Cc1ccccc1-c1cc(-c2ccccn2)cn(-c2ccccc2)c1=O
inactive: Potency [1] | Potency [2] | Potency [3] | outcome [5] | Potency [6] | Potency [8] | max response (HaCat) 1.04% | max response (NIH3T3) -0.815% | Potency (C33A) | Potency (CAOV3) | Potency (CASKI) | Potency (Es-2) | Potency (Hek293T) | Potency (JEG-3) | Potency (OV90) | Potency (PA-1) | Potency (Tov-21-G) | Potency (Tov112D)
active: Potency [7] 10.7 µM

C[C@]12CC[C@H](OC3OC(CO)C(O)C(O)C3OC3OC(CO)C(O)C(O)C3O)C[C@@H]1CC[C@@H]1C2CC[C@]2(C)[C@@H](C3=CC(=O)OC3)CC[C@]12O (some centres undefined)
active: Potency (Tov112D) 7.08 µM
inactive: Potency [1] | Potency [2] | Potency [3] | Potency [4] | outcome [5] | Potency [6] | Potency [7] | Potency [8] | max response (HaCat) -2.72% | outcome (NIH3T3) | Potency (CAOV3) | Potency (CASKI) | Potency (JEG-3) | Potency (OV90) | Potency (PA-1)

C[C@@H]1Cc2c(Cl)cc(C(=O)N[C@@H](Cc3ccccc3)C(=O)O)c(O)c2C(=O)O1
inactive: Potency [1] | Potency [2] | outcome [5] | Potency [6] | Potency [7] | Potency [8] | outcome (HaCat) | max response (NIH3T3) -8.41% | Potency (C33A) | Potency (CAOV3) | Potency (CASKI) | Potency (JEG-3) | Potency (OV90) | Potency (Tov-21-G)
